Measurements published in PubChem BioAssay (NCI).
This is part of a sample that, as a whole, favours compounds with a hit. Of some 83,000 tested, about 20% had one in any assay.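 For each line, cells grew in 96-well plates with the test compound present at a single concentration for 48 hours.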 Activity calls are given as the source filed them.

tested on: IGROV1 ovarian; assay: NCI-60 one-dose screen, 48 h (100 = growth as untreated, 0 = no growth, -100 = all killed); conditions: 10 µM
Method: Growth inhibition of the IGROV1 human tumor cell line is measured as a screen for anti-cancer activity. Cells are grown in 96 well plates and exposed to the test compound for 48 hours. Compounds are tested at a single concentration, which is 10^-5 M for most compounds. The reported endpoint is percent growth (GI% or GIPRCNT), where numbers from 0 - 100% represent growth inhibition, and numbers from -100% - 0 represent cell death. For example, a value of 40 represents 60% growth inhibition. A value of 0 means no net growth occurred over the course of the experiment. A value of -40 indicates 40% of cells at the beginning of the experiment died by the end of the experiment. A value of -100 means all cells are dead at the end of the experiment.
NCI-60 Human Tumor Cell Lines Screen was performed using the standard one-dose NCI protocol, which is described in more detail at https://dtp.cancer.gov/discovery_development/nci-60/default.htm.
Compounds with GIPRCNT values below 10 were considered active. Activity score was based on GIPRCNT using the following formula: […]
Score is 0 for GIPRCNT values of 100 or above, 50 for GIPRCNT values of 0, and 100 for GIPRCNT values of -100.

Compound | growth
CCN(CC)CCNc1ccc(CO)c2sc3ccccc3c(=O)c12 | 51.6% (inactive)
Nc1ccccc1SC(CC(=O)c1ccccc1)c1c(Cl)cccc1Cl (stereo not given) | 62.7% (inactive)
CCOC(=O)Nc1cc2c(c(N)n1)N=C(c1ccccc1)CO2 | 25.2% (inactive)
N/N=C(/Cc1ccccc1)NNC(N)=S | 95.2% (inactive)
CCOC(=O)c1[nH]c(C)c(C(C)=O)c1C | 102% (inactive)
CNS(=O)(=O)c1ccc(Cl)c(Cl)c1 | 114% (inactive)
CC1CCCCN1C(=S)Nc1ccc(S(=O)(=O)N2CCCCC2)cc1 (stereo not given) | 138% (inactive)
Cc1ccc(C(O)C2CC2)cc1 (stereo not given) | 96.8% (inactive)
CCN(CC)C(=O)/C=C(/C)c1ccccc1 | 117% (inactive)
CC1CC(O)C2C3(C)CCCC2(COC3=O)C12CCC1(CCOC1=O)O2 (stereo not given) | 113% (inactive)
CCCCCCCCCCCCCCCCC1CC(=O)OC1=O (stereo not given) | 124% (inactive)
N#Cc1c(N)sc(=S)c2c1CCCC2 | 116% (inactive)
COc1ccc(C(O)c2ccccc2)cc1 (stereo not given) | 99.3% (inactive)
CC1(C)OC(=O)C(c2ccsc2)C(=O)O1 | 103% (inactive)
Cc1ccc(C)n1-c1ccsc1C(=O)NNC(=O)CCl | 103% (inactive)
NC(=S)NN=C1CCCC1 | 93.4% (inactive)
Cc1cc(C)c(CC(=O)O)c(C)c1 | 108% (inactive)
CCOC(=O)CCCC(=O)OCC | 102% (inactive)
CCC(C)(C)C1CCC(O)CC1 (stereo not given) | 107% (inactive)
O=C(Cc1ccc(OCc2ccccc2)cc1)NCc1ccc2c(c1)OCO2 | 60.4% (inactive)

Compound | growth
O=C(CN1CCNCC1)N1CCOCC1 | 115% (inactive)
CCCCC1C(=O)N(c2ccccc2)N(c2ccccc2)C1=O | 106% (inactive)
Nc1ccccc1C(=O)Nc1ccc(Cl)cc1Cl | 35.9% (inactive)
CCOC(=O)c1cc(/C=C/c2cccc(Cl)c2)on1 | 93.9% (inactive)
CC(=O)Oc1ccc(Br)cc1C(=O)O | 98.4% (inactive)
O=C(/C=C/C(=O)c1ccccc1)c1ccccc1 | 113% (inactive)
CC(C)C(C#N)(C(C)C)C(C)C | 103% (inactive)
Cc1cc(N)c(S(=O)(=O)O)c(N)c1 | 130% (inactive)
CC1(C(=O)O)NC(C(=O)O)Cc2c1[nH]c1ccccc21 (stereo not given) | 107% (inactive)
O=C(Nc1ccccc1)OCCc1ccccc1 | 103% (inactive)
S=C(Nc1ccccc1)N1CCCCC1 | 100% (inactive)
O=C1Cc2cc(O)ccc2O1 | 104% (inactive)
O=C(O)c1cccc([N+](=O)[O-])c1 | 113% (inactive)
O=C1Cc2ccccc2C(=O)O1 | 114% (inactive)
CC(C)CCCC(=O)O | 104% (inactive)
COCCOC(=O)c1ccc(C(C)C)cc1 | 104% (inactive)
CCCCN(CCCC)CCCO | 125% (inactive)
COC(=O)c1cc(-c2ccc(Cl)c(Cl)c2)[nH]c(=O)c1C#N | 110% (inactive)
CC1(c2ccccc2)NC(=O)NC1=O (stereo not given) | 105% (inactive)
NCCCN | 113% (inactive)
